Assay [1] relates to Plasmodium falciparum Sir2 (PF13_0152, Sir2A). Briefly: Plasmodium falciparum Sir2A binding compounds – biochemical, small-molecule microarray, 635 nm fluorescence, primary screen (AID 1098).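 Further: score merges spot fluorescence intensity with its signal-to-noise ratio.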 The settings on record: fluorescence 635 nm, higher = more signal.
Assay [2] in a line: probe aDKK1 binding to arrayed compounds – biochemical, biotinylated probe, 635/667 nm fluorescence, primary screen (AID 1099).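 Further: score merges 667nm spot fluorescence with signal to noise across triplicate slides.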 The settings on record: small-molecule microarray, higher = more signal.
The nature of assay [3]: probe aCHRDL2 binding to arrayed compounds – biochemical, biotinylated probe, 635/667 nm fluorescence, primary screen (AID 1100). The settings on record: small-molecule microarray, higher = more signal.
Assay [4] in a line: change in splice reporter luminescence, either direction, cell-based, HEK293, spliceosome inhibition project, primary screen (AID 1101).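 Further: HEK293 cells carrying a splicing-competent luciferase reporter gene; test concentration not given here.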 The settings on record: HEK293 splicing luciferase reporter, 24 h, higher = more signal, called active from +8 up or from −8 down.
Assay [5] has as its target Fibroblast growth factor 10 (Homo sapiens) (UniProt O15520). Description: compounds binding fibroblast growth factor 10 – biochemical, small-molecule microarray, 635 nm fluorescence, primary screen (AID 1102). The settings on record: FGF10 binding, fluorescence 635 nm, higher = more signal.
Assay [6] deals with glycogen synthase kinase-3 (GSK3A per assay name; protocol says GSK3B). Briefly: compounds binding glycogen synthase kinase-3 – biochemical, small-molecule microarray, 635 nm fluorescence, GSK3A, primary screen (AID 1103). Further: the record names both GSK3A and GSK3B. The settings on record: fluorescence 635 nm, higher = more signal.
Assay [7] concerns the target Epidermal growth factor receptor (Homo sapiens) (UniProt P00533). Description: compounds binding epidermal growth factor receptor – biochemical, small-molecule microarray, 635 nm fluorescence, primary screen (AID 1104).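 Further: score merges 667 nm emission intensity with spot signal to noise over triplicate slides.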 The note with it: EGFR binding, higher = more signal.
Assay [8] deals with Follistatin-related protein 3 (Homo sapiens) (UniProt O95633). Description: compounds binding follistatin-related protein 3 – biochemical, small-molecule microarray, 635 nm fluorescence, primary screen (AID 1105).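 Further: score merges emission near 667 nm and signal to noise per printed spot across three slides.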 The note with it: FSTL3 binding, higher = more signal.
Chain of Follistatin-related protein 3 (Homo sapiens) (O95633 whole entry, looked up): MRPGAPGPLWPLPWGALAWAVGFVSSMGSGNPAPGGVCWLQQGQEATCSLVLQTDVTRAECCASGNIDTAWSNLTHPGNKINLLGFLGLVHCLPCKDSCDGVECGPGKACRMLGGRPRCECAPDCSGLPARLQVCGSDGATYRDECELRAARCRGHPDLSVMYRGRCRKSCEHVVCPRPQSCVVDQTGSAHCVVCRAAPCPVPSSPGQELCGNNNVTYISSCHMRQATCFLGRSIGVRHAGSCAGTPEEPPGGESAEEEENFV
For assay [9], the target named is Dickkopf-related protein 1 (Homo sapiens) (UniProt O94907). Description: small molecules binding DKK1 protein – biochemical, small-molecule microarray, 635 nm fluorescence scan, primary screen (AID 1106).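 Further: score merges emission near 667 nm with signal to noise over three replicate slides.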 The settings on record: higher = more signal.
Chain of Dickkopf-related protein 1 (Homo sapiens) (O94907 whole entry, looked up): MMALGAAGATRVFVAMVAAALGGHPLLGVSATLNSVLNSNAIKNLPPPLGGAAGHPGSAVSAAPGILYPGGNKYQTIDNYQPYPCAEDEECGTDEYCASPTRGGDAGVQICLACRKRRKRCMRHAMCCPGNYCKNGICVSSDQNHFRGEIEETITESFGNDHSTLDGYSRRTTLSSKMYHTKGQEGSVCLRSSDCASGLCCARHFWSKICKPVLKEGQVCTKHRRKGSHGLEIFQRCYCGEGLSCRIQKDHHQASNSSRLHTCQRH
Assay [10] relates to Inhibin beta A chain (activin A). Briefly: small molecules binding activin A – biochemical, small-molecule microarray, 635 nm fluorescence scan, primary screen (AID 1107).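 Further: mouse activin A protein probed at 4.33 µg/mL on printed slides; score merges bound-protein fluorescence near 667 nm with spot signal-to-noise.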 The note with it: INHBA, higher = more signal.
Assay [11] deals with Human papillomavirus type 1a protein E7 (residues 44-93). Briefly: small molecules binding HPV E7 44-93 – biochemical, small-molecule microarray, residues 44-93, 635 nm fluorescence, primary screen (AID 1108).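 Further: E7 fragment applied at 1 µg/mL in TBST for 1 h at 4 C; score combines spot fluorescence with its signal to noise ratio.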 The note with it: fluorescence 635 nm, higher = more signal.
Assay [12] is described as follows: hepatitis C replication reporter changes, two-sided – Huh7 cells, luciferase reporter, HCV replication inhibitor project, primary screen (AID 1109).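 Further: huh7 hepatoma cells harbouring a luciferase neomycin HCV replicon reporter; luciferase luminescence as measure of HCV replicon replication; test concentration not given here.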 The settings on record: Huh7 HCV replicon luciferase reporter, 48 h; higher = more signal. For orientation: In a reporter assay the amount or activity of a reporter protein is the signal.
In assay [13] the target is Left-right determination factor 2 (Homo sapiens) (UniProt O00292). Description: small molecules binding LEFTY2 protein – biochemical, small-molecule microarray, 635 nm fluorescence scan, primary screen (AID 1110). The settings on record: higher = more signal.
Chain of Left-right determination factor 2 (Homo sapiens) (O00292 whole entry, looked up): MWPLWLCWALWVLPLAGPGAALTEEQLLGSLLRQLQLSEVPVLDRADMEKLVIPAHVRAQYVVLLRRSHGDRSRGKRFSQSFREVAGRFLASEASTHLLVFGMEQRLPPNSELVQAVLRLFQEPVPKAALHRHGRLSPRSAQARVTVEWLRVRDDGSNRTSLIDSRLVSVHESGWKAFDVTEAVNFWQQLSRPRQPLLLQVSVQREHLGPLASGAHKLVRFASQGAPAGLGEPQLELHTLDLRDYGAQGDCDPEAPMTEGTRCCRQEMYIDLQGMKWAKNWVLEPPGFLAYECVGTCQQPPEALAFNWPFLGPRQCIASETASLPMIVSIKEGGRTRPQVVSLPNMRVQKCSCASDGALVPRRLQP
Assay [14] has as its target Calmodulin-1 (Homo sapiens) (UniProt P0DP23). Description: small molecules binding calmodulin-1 with EGTA – biochemical, small-molecule microarray, Cy5-labelled CALM1, profiling panel (AID 1111).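 Further: labelled calmodulin applied in Tris saline Tween buffer holding calcium plus EGTA and DTT.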 The note with it: Cy5-CALM1 binding fluorescence, higher = more signal.
Assay [15] has the same target. Description: small molecules binding Ca-loaded calmodulin-1 – biochemical, small-molecule microarray, Cy5-labelled CALM1, plus calcium, artefact control for SMM control-protein annotation, profiling panel (AID 1112).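 Further: score merges spot fluorescence with signal to noise from triplicate slides.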 The settings on record: Cy5-CALM1 binding fluorescence, higher = more signal.
Assay [16] is described as follows: probe aWnt5a binding to arrayed compounds – biochemical, biotinylated probe, 635/667 nm fluorescence, primary screen (AID 1113).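 Further: score merges 667 nm fluorescence intensity with signal-to-noise per printed feature.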 The settings on record: small-molecule microarray, higher = more signal.
Assay [17] can be described thus: probe aShh binding to arrayed compounds – biochemical, biotinylated probe, 635/667 nm fluorescence, primary screen (AID 1114).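 Further: probe is biotin-labelled aShh protein from a stem cell growth factor screen; measures binding of labelled protein to compounds printed on the slide; score merges feature fluorescence at 667 nm with signal-to-noise.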 The note with it: small-molecule microarray, higher = more signal.
Assay [18] is described as follows: probe aNog binding to arrayed compounds – biochemical, biotinylated probe, 635/667 nm fluorescence, primary screen (AID 1115).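 Further: probe is biotinylated aNog protein used at 0.15 µg/mL for 1 h at 4 C; z-score combines 667 nm fluorescence of each spot with its signal to noise.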 The settings on record: small-molecule microarray, higher = more signal.
For assay [19], the target named is Torsin-1A-interacting protein 1 (Homo sapiens) (UniProt Q5JTV8). Description: compound microarray binding of lysate hLAP1 – cell lysate, small-molecule microarray, COS7 lysate, 635/667 nm fluorescence, primary screen (AID 1116). The settings on record: 635 nm fluorescence, higher = more signal.
Chain of Torsin-1A-interacting protein 1 (Homo sapiens) (Q5JTV8 whole entry, looked up): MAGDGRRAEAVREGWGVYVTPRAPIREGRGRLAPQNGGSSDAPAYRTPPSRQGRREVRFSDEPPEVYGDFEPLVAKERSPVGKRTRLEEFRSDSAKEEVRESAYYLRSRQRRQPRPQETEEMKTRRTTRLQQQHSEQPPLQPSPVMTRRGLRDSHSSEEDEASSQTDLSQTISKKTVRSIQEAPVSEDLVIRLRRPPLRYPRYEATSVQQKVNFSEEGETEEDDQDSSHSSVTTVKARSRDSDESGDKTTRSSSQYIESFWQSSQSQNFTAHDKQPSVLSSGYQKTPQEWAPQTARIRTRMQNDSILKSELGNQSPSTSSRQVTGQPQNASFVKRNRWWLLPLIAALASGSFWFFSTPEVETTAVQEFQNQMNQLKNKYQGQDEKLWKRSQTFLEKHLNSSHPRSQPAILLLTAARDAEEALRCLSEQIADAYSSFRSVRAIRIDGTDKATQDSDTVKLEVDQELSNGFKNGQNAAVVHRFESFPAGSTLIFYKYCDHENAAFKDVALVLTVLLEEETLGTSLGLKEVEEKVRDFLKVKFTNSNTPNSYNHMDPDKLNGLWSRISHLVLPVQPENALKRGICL
Assay [20] has as its target Alpha-bungarotoxin (Bungarus multicinctus) (UniProt P60615). Briefly: compounds binding labelled alpha-BTX control protein – biochemical, small-molecule microarray, Alexa647 label, 635/667 nm fluorescence, artefact control for SMM control protein annotation, profiling panel (AID 1117). The settings on record: alpha-BTX-A647 binding fluorescence, higher = more signal.

The source made the active and inactive calls.

Here are results for 6 compounds from PubChem BioAssay.

Chain of Alpha-bungarotoxin (Bungarus multicinctus) (P60615 whole entry, looked up): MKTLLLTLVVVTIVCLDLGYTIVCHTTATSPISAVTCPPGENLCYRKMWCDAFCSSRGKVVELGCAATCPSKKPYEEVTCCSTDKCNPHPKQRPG
Chain of Epidermal growth factor receptor (Homo sapiens) (P00533 whole entry, looked up): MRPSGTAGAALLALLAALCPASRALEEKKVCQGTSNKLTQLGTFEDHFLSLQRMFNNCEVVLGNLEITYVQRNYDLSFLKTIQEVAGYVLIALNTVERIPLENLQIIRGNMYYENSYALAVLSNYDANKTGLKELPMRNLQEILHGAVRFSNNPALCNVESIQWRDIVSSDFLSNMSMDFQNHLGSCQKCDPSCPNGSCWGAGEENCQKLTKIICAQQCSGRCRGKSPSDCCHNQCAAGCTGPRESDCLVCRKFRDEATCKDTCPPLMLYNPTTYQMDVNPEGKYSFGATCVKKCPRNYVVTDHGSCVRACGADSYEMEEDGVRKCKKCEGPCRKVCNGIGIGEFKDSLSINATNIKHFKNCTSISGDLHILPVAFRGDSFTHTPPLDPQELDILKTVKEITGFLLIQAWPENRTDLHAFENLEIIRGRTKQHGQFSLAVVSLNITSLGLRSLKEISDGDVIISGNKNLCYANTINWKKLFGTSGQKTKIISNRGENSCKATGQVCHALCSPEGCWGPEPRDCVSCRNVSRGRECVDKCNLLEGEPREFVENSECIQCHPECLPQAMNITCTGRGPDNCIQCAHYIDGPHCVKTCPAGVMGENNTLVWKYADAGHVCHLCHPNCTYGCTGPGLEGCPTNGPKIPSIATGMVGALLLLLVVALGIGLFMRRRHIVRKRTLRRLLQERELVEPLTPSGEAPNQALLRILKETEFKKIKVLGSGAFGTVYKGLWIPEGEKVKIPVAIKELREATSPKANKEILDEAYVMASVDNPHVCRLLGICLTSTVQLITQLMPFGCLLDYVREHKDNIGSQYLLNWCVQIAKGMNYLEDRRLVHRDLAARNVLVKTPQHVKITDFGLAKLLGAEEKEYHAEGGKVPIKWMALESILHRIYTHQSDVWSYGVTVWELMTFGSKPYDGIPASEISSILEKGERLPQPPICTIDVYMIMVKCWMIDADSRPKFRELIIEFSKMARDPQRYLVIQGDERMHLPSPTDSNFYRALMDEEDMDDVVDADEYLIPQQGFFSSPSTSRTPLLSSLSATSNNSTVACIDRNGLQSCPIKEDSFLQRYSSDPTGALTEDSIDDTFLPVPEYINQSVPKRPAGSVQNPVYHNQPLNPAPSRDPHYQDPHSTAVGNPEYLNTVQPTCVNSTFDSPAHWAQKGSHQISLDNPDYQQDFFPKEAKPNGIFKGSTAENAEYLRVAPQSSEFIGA
Chain of Fibroblast growth factor 10 (Homo sapiens) (O15520 whole entry, looked up): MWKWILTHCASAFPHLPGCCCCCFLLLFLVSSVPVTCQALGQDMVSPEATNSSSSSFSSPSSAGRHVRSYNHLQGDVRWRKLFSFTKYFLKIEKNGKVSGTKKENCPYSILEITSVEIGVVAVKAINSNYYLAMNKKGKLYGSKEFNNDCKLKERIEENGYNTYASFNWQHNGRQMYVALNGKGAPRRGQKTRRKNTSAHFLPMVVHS

On to `C=CCC(OC(C)=O)[C@@H]1[C@@H](N(Cc2cccc3ccccc23)C(=O)Cc2ccc(OC)cc2)c2cc(OCCCO)ccc2N1C(=O)c1ccc2ccccc2c1` (stereo not given in full), for which the composite z-score in [1] is 0.0596; in [2], 0.0644; in [3] it was 0.256; in assay [5], 0.045; in assay [6], -0.344; in [7], 0.0359. For the same compound, the composite z-score was found to be 0.627 in assay [8]; 0.234 in assay [9]; 1.35 in assay [10]; 0.233 in assay [11]; 0.139 in assay [13]; 0.468 in assay [14]. Also, the composite z-score in assay [15] was -0.385; in [16], -0.0398; in [17], 0.138; in [18], -0.23; in assay [19] it was 0.119; in [20], 0.337. The z-score was -1.68 (inactive) in assay [4] and -0.922 in assay [12].

`C=CCOC(=O)[C@H]1[C@@H]2C(=O)O[C@@H](c3ccccc3)[C@@H](c3ccccc3)N2[C@@H](c2ccc(OCCOC(=O)[C@@H]3C[C@@H]4C(=O)N[C@@H](CCCCNC(C)=O)C(=O)N4[C@@H]3c3cccc(OCCO)c3)cc2)[C@]12C(=O)Nc1ccccc12`: the composite z-score in [1] worked out at 1.43; in [2], 0.171; in assay [3] it was 0.042; in assay [5], 0.794; in assay [6] it was 1.32; in assay [7], 0.793. In addition, the composite z-score in [8] amounted to 0.726; in [9] it was 0.698; in [10], 0.239; in assay [11] it was 0.843; in assay [13], 0.781; in [14], 0.258. Further, the composite z-score was 0.121 in assay [15]; -0.124 in assay [16]; 0.147 in assay [17]; 0.254 in [18]; 0.439 in assay [19]; -0.0506 in [20]. In addition, the z-score in assay [4] was 0.736 (inactive); in assay [12] it was -1.48.

With `C=C(CCCC)/C(=C/C[C@H](OC(=O)c1ccncc1)c1ccc(OCCO)cc1)c1cnc2ccccc2c1`, the composite z-score in assay [1] is 1.47; in assay [2] it was -0.107; in [3], 0.164; in assay [5], 0.898; in [6] it was 0.829; in assay [7], 0.776. Also, the composite z-score in [8] was 1.45; in assay [9], 0.768; in assay [10] it was 1.36; in assay [11] it was -0.38; in assay [13], 0.437; in assay [14] it was 0.679. The composite z-score in [15] was -0.159; in assay [16], -0.129; in assay [17] it was -0.0146; in [18], -0.125; in assay [19] it was 0.49; in assay [20], 2.52. Besides, the z-score was -0.0197 (inactive) in assay [4] and -2.25 in assay [12].

In the case of `COc1ccc(NN2C(C(O)c3ccc(I)cc3)C=CC3C(=O)N(C4CCCCC4)C(=O)C32)cc1` (stereo not given), the composite z-score in assay [1] was found to be 0.404; in assay [2], 0.519; in assay [3], 0.792; in assay [5] it was 1.33; in [6], 1.31; in assay [7], 0.479. In addition, the composite z-score in [8] worked out at 1.46; in [9] it was 0.0284; in assay [10], 0.504; in assay [11] it was 1.43; in assay [13], 0.349; in assay [14], 1.21. Besides, the composite z-score is 0.679 in assay [15]; 0.18 in [16]; -0.147 in assay [17]; 0.261 in assay [18]; 0.811 in [19]; 1.45 in assay [20]. Also, the results for the z-score in [4] and in [12] were 0.293 (inactive) and -2.6, respectively.

For `NC(=O)N1C(=O)C2C(C1=O)C1C=C(CCCO)C2C(c2ccc(CN3CCCC3)cc2)N1Cc1cc2c(cc1Br)OCO2` (stereo not given), the composite z-score in assay [1] was -0.0167; in assay [2] it was -0.204; in assay [3], 0.228; in assay [5], 0.325; in assay [6], 0.177; in assay [7], -0.287. In addition, the composite z-score in [8] was -0.0816; in assay [9], 0.388; in assay [10], 0.45; in [11], -1.36; in [13], 0.943; in assay [14], -0.666. The composite z-score is -0.361 in assay [15]; -0.128 in [16]; 0.0796 in assay [17]; -0.252 in assay [18]; 0.187 in assay [19]; -0.493 in assay [20]. The z-score was 0.343 (inactive) in assay [4] and -1.51 in assay [12].

For `CN(C)CCCC[C@@H]1NC(=O)[C@@H]2C[C@H](C(=O)NCCCCCCNC(=O)CS)[C@H](c3ccc(O)cc3)N2C1=O`, the composite z-score in [1] is 0.73; in assay [2], -0.165; in assay [3], -0.294; in [5], 1.34; in assay [6], 1.24; in assay [7], 0.954. Besides, the composite z-score in [8] was 0.997; in assay [9], 1.31; in assay [10], 0.277; in assay [11], 1.16; in assay [13] it was 1.24; in assay [14], -0.383. For the same compound, the composite z-score in [15] is -0.199; in assay [16] it was -0.275; in assay [17] it was -0.124; in assay [18], -0.0174; in assay [19] it was 0.464; in assay [20], 0.136. The values for the z-score in assay [4] and in assay [12] were 1.06 (inactive) and 0.278, respectively.
